Compound activity: PubChem BioAssay, National Center for Advancing Translational Sciences (NCATS)
KCNH2 3.1 block – qHTS for Inhibitors of KCHN2 3.1: Mutant qHTS; Potassium voltage-gated channel subfamily H member 2, brain isoform KCNH2 3.1 (human); U2OS KCNH2 3.1, thallium flux FluxOr; hits give low values; activity change, % (tested at about 1.8 µM); actives 0.95% (n = 340,000);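 active = maximum activity change below -70%; inconclusive = maximum activity change from -70% to -50%; inactive = maximum activity change above -50%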;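 also: thallium influx rate constant from kinetic fluorescence after stimulation buffer; % is scaled to controls: 0 for no effect and ±100 for the full control effect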
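We transduce U2OS cells with the mutant 3.1 virus, culture them overnight, load FluxOr with Red40 quencher for 45 min, then add stimulation buffer and read kinetically for 2 min to derive a normalized rate constant.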
KB-V1 cytotox – qHTS assay for MDR1-selective chemotherapeutics: Primary screen using the drug-selected MDR subline cells KB-V1; KB-V1 MDR cells viability, CellTiter-Glo, 72 h; Potency, µM (top dose mostly 46.1 µM), actives largely listed as cytotoxic; actives 3.4% (n = 400,000); AID 1347076, 2019; also: potency is read from the fitted curve at half-maximal effect; % is scaled to controls: 0 for no effect and ±100 for the full control effect; nearly all actives have a fitted effect of over 60% in size
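KB-V1, DMEM (no phenol red) + 10% FBS; cpd pin-transferred, titration series; 72 h, 37 degrees C; CellTiter-Glo, luminescence. Data normalized, curve-fit.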
KCNH2 WT inh – qHTS for Inhibitors of KCHN2 3.1: Wildtype qHTS. actives 0.37% (n = 340,000). Voltage-gated inwardly rectifying potassium channel KCNH2 (Homo sapiens), Q12809. activity change, % at 1.84 µM. U2OS, BacMam KCNH2, thallium flux FluxOr; hits give low values. AID 720551, 2013;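 active = maximum activity change below -70%; inconclusive = maximum activity change between -70% and -50%; inactive = maximum activity change above -50%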; also: % is scaled to controls: 0 for no effect and ±100 for the full control effect
Target sequence (Q12809 whole entry, looked up): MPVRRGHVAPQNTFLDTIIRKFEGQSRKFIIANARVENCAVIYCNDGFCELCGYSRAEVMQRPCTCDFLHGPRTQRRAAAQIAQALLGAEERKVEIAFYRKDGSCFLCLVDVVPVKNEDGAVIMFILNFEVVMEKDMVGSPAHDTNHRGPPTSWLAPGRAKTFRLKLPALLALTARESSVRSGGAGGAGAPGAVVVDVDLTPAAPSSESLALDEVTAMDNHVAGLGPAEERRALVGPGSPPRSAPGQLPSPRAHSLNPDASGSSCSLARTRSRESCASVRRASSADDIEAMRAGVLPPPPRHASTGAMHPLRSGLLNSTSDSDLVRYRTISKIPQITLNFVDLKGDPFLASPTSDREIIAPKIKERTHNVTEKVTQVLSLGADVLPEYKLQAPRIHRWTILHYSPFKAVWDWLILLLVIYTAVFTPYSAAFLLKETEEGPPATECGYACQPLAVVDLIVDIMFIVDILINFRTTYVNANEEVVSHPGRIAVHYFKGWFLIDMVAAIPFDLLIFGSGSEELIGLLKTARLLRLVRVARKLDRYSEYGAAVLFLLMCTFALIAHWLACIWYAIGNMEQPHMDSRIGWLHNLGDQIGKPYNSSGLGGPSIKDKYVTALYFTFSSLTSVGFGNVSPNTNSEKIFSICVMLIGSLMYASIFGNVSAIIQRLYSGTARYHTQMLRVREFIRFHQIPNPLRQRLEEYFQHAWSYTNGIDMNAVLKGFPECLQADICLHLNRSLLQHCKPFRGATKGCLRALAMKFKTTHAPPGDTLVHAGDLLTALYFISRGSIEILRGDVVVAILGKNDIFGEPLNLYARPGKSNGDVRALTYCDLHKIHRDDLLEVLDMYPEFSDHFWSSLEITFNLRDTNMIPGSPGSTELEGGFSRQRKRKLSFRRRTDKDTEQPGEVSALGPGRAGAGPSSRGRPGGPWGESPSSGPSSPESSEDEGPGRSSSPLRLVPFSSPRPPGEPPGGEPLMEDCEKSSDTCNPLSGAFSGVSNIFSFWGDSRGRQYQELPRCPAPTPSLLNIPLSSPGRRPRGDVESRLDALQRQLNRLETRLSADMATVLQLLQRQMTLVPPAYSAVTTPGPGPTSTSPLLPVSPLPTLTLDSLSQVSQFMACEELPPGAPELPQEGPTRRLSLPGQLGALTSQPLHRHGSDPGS
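U2OS cells transduced with wild-type KCNH2 virus are loaded with FluxOr dye for 45 min, and thallium flux is measured in kinetic reads before and after stimulation buffer. Rate constants are normalized to DMSO controls.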
SW480 rerep – A quantitative high throughput screen for small molecules that induce DNA re-replication in SW480 colon adenocarcinoma cells. AID 624297, 2012. actives 1.8% (n = 340,000). Potency, µM (titrated, usually from 46.1 µM), without a hit: at the highest dose re-replication activation, hits mostly activators. SW480 DNA re-replication, Hoechst DNA content imaging, 48 h; also: potency is read from the fitted curve at half-maximal effect; % of control where 0% means no effect; nearly all actives have a fitted effect of over 55% in size
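Readout is total intensity of Hoechst-stained nuclei, excited at 405 nm and collected at 500-530 nm. Compound treatment lasted 48 hr at 37 C in 5% CO2 before staining.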
MCF10A rereplic – A quantitative high throughput screen for small molecules that induce DNA re-replication in MCF 10a normal breast cells. MCF 10A DNA re-replication, Hoechst nuclear intensity, 48 h. Potency, µM (series often up to 46.1 µM), inactives show at the highest dose activity, positive = re-replication, actives largely listed as activators. actives 2.9% (n = 350,000); also: potency is read from the fitted curve at half-maximal effect; % of control where 0% means no effect; nearly all actives have a fitted effect of over 50% in size
KB-3-1 tox – qHTS assay for MDR1-selective chemotherapeutics: Primary screen using the parental adenocarcinoma cell KB-3-1. KB-3-1 viability, CellTiter-Glo ATP luminescence, 72 h. AID 1347075, 2019. actives 1.4% (n = 400,000). Potency, µM (top dose mostly 46.1 µM), usual class: cytotoxic; also: potency is read from the fitted curve at half-maximal effect; % is scaled to controls: 0 for no effect and ±100 for the full control effect; nearly all actives have a fitted effect of over 60% in size
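Multi-concentration cytotoxicity screen in KB-3-1 cells grown in DMEM lacking phenol red with 10% FBS. After 72 h at 37 °C with compound, ATP-dependent luminescence was recorded.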
* = called active by the depositor. Only some compounds are listed: those with a hit (about 7.6% of all), similar ones and a draw of the others. Unless noted, calls follow the shape of the dose curve; as a rule, active = well fitted curve in the direction sought with a large enough effect; inconclusive = small, poorly fitted or top-dose-only effect, or another doubt; inactive = no such curve, though single readings can be large; an effect the other way counts as inactive or inconclusive.

How did CCn1c(C(=O)NCc2ccccn2)cc2sccc21 do in these assays?
KCNH2 3.1 block: 2; KB-V1 cytotox: 15µM*; KCNH2 WT inh: 0; SW480 rerep: -6%; MCF10A rereplic: 10%; KB-3-1 tox: inactive

What do the screens show for `Cc1ccc(C(=O)Nc2ccc(S(=O)(=O)N3CCc4ccccc43)cc2)o1`?
KCNH2 3.1 block: 1; KB-V1 cytotox: inconclusive; KCNH2 WT inh: -5; SW480 rerep: 6%; MCF10A rereplic: 1%; KB-3-1 tox: inactive

How did O=C(CN(c1ccc(Cl)cc1)S(=O)(=O)c1ccc(Cl)c([N+](=O)[O-])c1)NCCc1ccccc1 do in these assays?
KCNH2 3.1 block: -19; KB-V1 cytotox: inactive; KCNH2 WT inh: -7; SW480 rerep: -15%; MCF10A rereplic: 3.7µM*; KB-3-1 tox: inactive

How did CCn1c(SCC(=O)Nc2nnc(C)s2)nc2c(c1=O)SC(C)C2 (stereo unspecified) do in these assays?
KCNH2 3.1 block: 2; KB-V1 cytotox: inactive; KCNH2 WT inh: -41; SW480 rerep: 0%; MCF10A rereplic: 2%; KB-3-1 tox: inactive

What do the screens show for `CCOc1ccc(NC(=O)N2CCC(n3nnc4ccccc43)CC2)cc1`?
KCNH2 3.1 block: -83*; KB-V1 cytotox: inactive; KCNH2 WT inh: inactive; SW480 rerep: -7%; MCF10A rereplic: inconclusive; KB-3-1 tox: inactive

Results for COc1ccccc1N1CCN(C(=O)c2ccc3c(c2)CCN3S(C)(=O)=O)CC1 ?
KCNH2 3.1 block: -14; KB-V1 cytotox: inactive; KCNH2 WT inh: -8; SW480 rerep: -12%; MCF10A rereplic: 2%; KB-3-1 tox: inactive

How did Cn1c(SCc2nc3ccccc3c(=O)[nH]2)nc2ccccc21 do in these assays?
KCNH2 3.1 block: 16; KB-V1 cytotox: inconclusive; KCNH2 WT inh: -2; SW480 rerep: 2%; MCF10A rereplic: -27%; KB-3-1 tox: inactive

Results for COc1cccc(-c2cc(C(F)(F)F)nc(-n3nc(C)c(Br)c3C)n2)c1 ?
KB-V1 cytotox: inactive; KB-3-1 tox: inactive

How did CCC(=O)Nc1ccnc(-c2cccnc2)n1 do in these assays?
KCNH2 3.1 block: -108*; KB-V1 cytotox: inactive; KCNH2 WT inh: 5; SW480 rerep: -4%; MCF10A rereplic: 1%; KB-3-1 tox: inactive

How did COc1cccc(S(=O)(=O)Nc2ccc3c(c2)C(=O)N(C)C[C@H](OC)[C@H](C)CN(Cc2ccccc2F)[C@@H](C)CO3)c1 do in these assays?
KB-V1 cytotox: 15µM*; KB-3-1 tox: inconclusive

How did N#Cc1cccc(S(=O)(=O)Nc2c(NC3CCCCC3)c3ccccc3oc2=O)c1 do in these assays?
KCNH2 3.1 block: -21; KB-V1 cytotox: inactive; KCNH2 WT inh: -13; SW480 rerep: -9%; MCF10A rereplic: -9%; KB-3-1 tox: inactive

How did O=C(NCCN1CCC(n2c(=O)[nH]c3ccccc32)CC1)c1ccc(C(F)(F)F)cc1C(F)(F)F do in these assays?
KB-V1 cytotox: 12µM*; KB-3-1 tox: inconclusive

How did CCOc1ccc(OCCNC(=O)c2oc3ccccc3c2COC)cc1 do in these assays?
KCNH2 3.1 block: 8; KB-V1 cytotox: 21µM*; KCNH2 WT inh: 27; SW480 rerep: -5%; MCF10A rereplic: inconclusive; KB-3-1 tox: inactive

How did COc1ccc(CCN(C)C(=O)c2ccc(C)c(S(=O)(=O)N3CCCCC3)c2)cc1OC do in these assays?
KCNH2 3.1 block: 14; KB-V1 cytotox: inconclusive; KCNH2 WT inh: 3; SW480 rerep: -6%; MCF10A rereplic: 16%; KB-3-1 tox: inactive

What do the screens show for `CCOC(=O)c1c(C)c(C(=O)N2CCCCCC2)c(C)n1C`?
KCNH2 3.1 block: -5; KB-V1 cytotox: inactive; KCNH2 WT inh: -8; SW480 rerep: -3%; MCF10A rereplic: -11%; KB-3-1 tox: inactive

What do the screens show for `CN(C)c1ccc(/C=C/c2cc[n+]([O-])c3ccccc23)cc1`?
KB-V1 cytotox: inconclusive; KB-3-1 tox: inactive

How did COc1cc(C2C(C#N)=C(N)Oc3cc(O)ccc32)cc(OC)c1OC (stereo unspecified) do in these assays?
KCNH2 3.1 block: -1; KB-V1 cytotox: inconclusive; KCNH2 WT inh: 1; SW480 rerep: -1%; MCF10A rereplic: 1%; KB-3-1 tox: 2.9µM*

How did COc1ccccc1N1CCN(C(=O)c2cc(C)oc2C)CC1 do in these assays?
KCNH2 3.1 block: 1; KB-V1 cytotox: inconclusive; KCNH2 WT inh: 2; SW480 rerep: 25%; MCF10A rereplic: inconclusive; KB-3-1 tox: inconclusive

Results for Cc1nc(N2CCN(c3ccccn3)CC2)c2c(C)c(C(=O)Nc3c(F)cc(F)cc3Br)sc2n1 ?
KCNH2 3.1 block: -95*; KB-V1 cytotox: inconclusive; KCNH2 WT inh: -28; SW480 rerep: inconclusive; MCF10A rereplic: 13%; KB-3-1 tox: inactive

What do the screens show for `CCN(CC)c1ccc(NC(=O)COCc2cc(-c3ccc4c(c3)OCO4)on2)c(C)c1`?
KB-V1 cytotox: inactive; KB-3-1 tox: inactive

Results for CC(=O)CC(=O)Nc1ccc2ccccc2c1 ?
KCNH2 3.1 block: -8; KB-V1 cytotox: inactive; KCNH2 WT inh: -9; SW480 rerep: -16%; MCF10A rereplic: -2%; KB-3-1 tox: inactive

What do the screens show for `CCOc1ccc(N2C(=O)/C(=C/c3cc(OC)c(OC)c(OC)c3)N(CC(=O)OC)C2=S)cc1`?
KCNH2 3.1 block: 6; KB-V1 cytotox: inconclusive; KCNH2 WT inh: -5; SW480 rerep: 14%; MCF10A rereplic: 23µM*; KB-3-1 tox: inactive

What do the screens show for `CC(NC(=O)c1ccc(CS(=O)(=O)c2ccc(Cl)cc2)o1)c1ccc2c(c1)OCCO2` (stereo unspecified)?
KCNH2 3.1 block: -21; KB-V1 cytotox: 10µM*; KCNH2 WT inh: -4; SW480 rerep: -7%; MCF10A rereplic: inconclusive; KB-3-1 tox: inactive

Results for COc1cc(S(=O)(=O)n2c(C)nc3ccccc32)ccc1F ?
KCNH2 3.1 block: 0; KB-V1 cytotox: inactive; KCNH2 WT inh: -15; SW480 rerep: inconclusive; MCF10A rereplic: 28%; KB-3-1 tox: inconclusive
